# According to the supplement of paper PMC11732987, “Enantioselective OTUD7B fragment discovery through chemoproteomics screening and high-throughput optimisation” (Communications Chemistry, 2025):
# Unmarked numbers belong to inactive results.
# Tests used:
# Test in all cases: log2 ratio of Biotin-Ahx-Ub-VS probe labelling (compound/DMSO); higher = less target engagement, active = hit call of the paper (q ≤ 0.05, log2 ratio ≤ -1)
# Details in all cases: treatment time: 3 h
# [1] = compound: CN(Cc1cccc(Br)c1)C(=O)CCl
# Procedure, shortened: (§1)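 Compound at 50 or 200 µM, or DMSO, was applied for 3 h in triplicate to HEK293T lysate (495 µg per sample, Tris/CHAPS/IGEPAL buffer with protease inhibitors), after which Biotin-Ahx-Ub-VS was added at 0.5 µM final for 1 h. The labelled DUBs were pulled down with NeutrAvidin, digested with LysC and trypsin, and run by diaPASEF LC-MS/MS. Ratios are averaged base-two logs of compound over DMSO from median-normalised label-free quantities by unpaired t-test, counting only proteins with at least 2 unique peptides.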
# [2] = compound: CN(Cc1cccc(OCc2ccccc2C)c1)C(=O)CCl
# Procedure, shortened: as §1
# [3] = compound: CN(Cc1ccccc1)C(=O)CCl
# Procedure, shortened: as §1
# [4] = compound: COc1ccc(CN(C)C(=O)CCl)cc1
# Procedure, shortened: as §1
# [5] = compound: COc1cccc(CN(CCCc2ccccc2)C(=O)CCl)c1
# Procedure, shortened: as §1
# [6] = compound: ClCC(=O)N1CCc2cc(Cl)c(Cl)cc2C1
# Procedure, shortened: as §1
# [7] = compound: ClCC(=O)N1CCc2nc(ncc2C1)-c1ccccc1
# Procedure, shortened: as §1
# [8] = compound: ClCC(=O)N1CCc2nocc2C1
# Procedure, shortened: as §1
# [9] = compound: ClCC(=O)N1CCc2scc(Br)c2C1
# Procedure, shortened: as §1
# [10] = compound: ClCC(=O)NC(C1CCCC1)c1cccs1
# Procedure, shortened: as §1
# UniProt P45974, sequence (P45974 whole entry): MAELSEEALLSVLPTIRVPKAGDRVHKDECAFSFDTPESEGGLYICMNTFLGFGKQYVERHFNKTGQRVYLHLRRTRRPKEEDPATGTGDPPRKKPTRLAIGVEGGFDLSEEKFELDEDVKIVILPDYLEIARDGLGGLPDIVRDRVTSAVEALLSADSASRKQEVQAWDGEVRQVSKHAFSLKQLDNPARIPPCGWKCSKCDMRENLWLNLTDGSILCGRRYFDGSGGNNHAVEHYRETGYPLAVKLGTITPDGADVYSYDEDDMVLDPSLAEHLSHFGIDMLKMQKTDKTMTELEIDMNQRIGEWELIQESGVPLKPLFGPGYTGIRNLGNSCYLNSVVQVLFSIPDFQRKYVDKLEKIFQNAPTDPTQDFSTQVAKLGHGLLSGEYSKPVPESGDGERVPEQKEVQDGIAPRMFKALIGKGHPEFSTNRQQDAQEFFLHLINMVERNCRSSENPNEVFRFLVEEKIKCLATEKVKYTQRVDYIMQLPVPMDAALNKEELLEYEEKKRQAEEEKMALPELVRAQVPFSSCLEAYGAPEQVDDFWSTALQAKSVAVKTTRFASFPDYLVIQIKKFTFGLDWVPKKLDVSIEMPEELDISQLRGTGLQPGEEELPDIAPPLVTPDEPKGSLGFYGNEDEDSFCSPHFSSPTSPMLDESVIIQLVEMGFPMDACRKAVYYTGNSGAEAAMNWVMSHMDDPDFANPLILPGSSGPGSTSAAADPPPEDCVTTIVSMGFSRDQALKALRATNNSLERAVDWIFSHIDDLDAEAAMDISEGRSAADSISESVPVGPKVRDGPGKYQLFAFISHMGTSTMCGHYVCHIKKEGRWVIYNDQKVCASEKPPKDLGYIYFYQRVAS
# UniProt Q9UGI0, sequence (Q9UGI0 whole entry): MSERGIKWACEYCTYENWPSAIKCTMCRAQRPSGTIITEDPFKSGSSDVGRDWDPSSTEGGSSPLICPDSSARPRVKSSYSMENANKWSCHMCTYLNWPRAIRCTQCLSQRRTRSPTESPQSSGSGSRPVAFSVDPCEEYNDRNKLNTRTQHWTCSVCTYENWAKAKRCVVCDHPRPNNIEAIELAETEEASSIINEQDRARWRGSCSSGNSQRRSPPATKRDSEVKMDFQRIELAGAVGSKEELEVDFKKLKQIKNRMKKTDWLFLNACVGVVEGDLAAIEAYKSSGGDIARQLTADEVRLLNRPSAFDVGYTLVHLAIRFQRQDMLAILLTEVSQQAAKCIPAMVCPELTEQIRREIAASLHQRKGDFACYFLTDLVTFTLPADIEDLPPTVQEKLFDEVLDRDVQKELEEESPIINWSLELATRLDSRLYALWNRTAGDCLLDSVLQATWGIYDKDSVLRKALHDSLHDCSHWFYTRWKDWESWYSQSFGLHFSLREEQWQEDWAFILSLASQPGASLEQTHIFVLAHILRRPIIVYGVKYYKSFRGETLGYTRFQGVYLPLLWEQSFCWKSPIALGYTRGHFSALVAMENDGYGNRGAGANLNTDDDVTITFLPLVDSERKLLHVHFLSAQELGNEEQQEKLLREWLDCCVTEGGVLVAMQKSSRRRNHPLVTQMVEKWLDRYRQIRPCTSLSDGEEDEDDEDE
# UniProt Q9NUU6, sequence (Q9NUU6 whole entry): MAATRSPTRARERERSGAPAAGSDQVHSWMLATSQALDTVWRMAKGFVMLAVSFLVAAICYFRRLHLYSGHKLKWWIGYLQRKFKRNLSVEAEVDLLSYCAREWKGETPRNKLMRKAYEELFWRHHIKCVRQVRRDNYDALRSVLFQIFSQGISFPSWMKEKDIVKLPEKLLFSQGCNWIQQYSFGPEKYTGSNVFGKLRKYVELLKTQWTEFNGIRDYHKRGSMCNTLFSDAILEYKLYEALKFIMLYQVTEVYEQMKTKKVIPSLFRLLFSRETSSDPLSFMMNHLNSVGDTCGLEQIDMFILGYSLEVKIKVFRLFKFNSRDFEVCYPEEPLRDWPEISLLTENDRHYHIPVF
# UniProt Q86UV5, sequence (Q86UV5 whole entry): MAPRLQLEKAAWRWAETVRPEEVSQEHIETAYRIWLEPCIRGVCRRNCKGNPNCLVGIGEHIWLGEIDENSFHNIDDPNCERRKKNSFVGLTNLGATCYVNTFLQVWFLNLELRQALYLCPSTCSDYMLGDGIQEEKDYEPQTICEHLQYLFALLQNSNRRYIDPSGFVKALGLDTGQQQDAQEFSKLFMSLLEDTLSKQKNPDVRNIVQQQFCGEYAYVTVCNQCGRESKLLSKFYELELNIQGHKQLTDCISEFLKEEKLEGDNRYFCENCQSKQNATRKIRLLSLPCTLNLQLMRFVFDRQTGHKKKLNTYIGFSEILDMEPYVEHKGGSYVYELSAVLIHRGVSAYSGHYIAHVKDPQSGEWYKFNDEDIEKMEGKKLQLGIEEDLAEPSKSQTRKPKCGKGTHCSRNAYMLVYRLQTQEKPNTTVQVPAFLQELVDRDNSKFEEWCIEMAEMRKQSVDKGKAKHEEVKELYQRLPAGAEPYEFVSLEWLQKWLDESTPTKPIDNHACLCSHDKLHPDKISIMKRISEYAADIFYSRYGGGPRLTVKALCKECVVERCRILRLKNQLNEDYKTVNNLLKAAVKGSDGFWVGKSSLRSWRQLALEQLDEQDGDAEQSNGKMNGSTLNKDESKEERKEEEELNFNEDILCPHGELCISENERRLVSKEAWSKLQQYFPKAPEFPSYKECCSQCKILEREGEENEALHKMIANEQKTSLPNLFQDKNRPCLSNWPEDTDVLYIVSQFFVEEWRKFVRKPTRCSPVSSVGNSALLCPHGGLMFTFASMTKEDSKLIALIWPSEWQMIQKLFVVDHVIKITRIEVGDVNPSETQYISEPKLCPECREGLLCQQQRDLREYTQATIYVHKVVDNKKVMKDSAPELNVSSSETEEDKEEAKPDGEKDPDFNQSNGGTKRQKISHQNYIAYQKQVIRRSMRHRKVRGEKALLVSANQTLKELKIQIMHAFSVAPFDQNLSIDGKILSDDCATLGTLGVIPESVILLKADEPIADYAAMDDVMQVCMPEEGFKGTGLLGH
Target,log2 ratio of Biotin-Ahx-Ub-VS probe labelling ([1]; compound concentration: 50uM),log2 ratio of Biotin-Ahx-Ub-VS probe labelling ([1]; compound concentration: 200uM),log2 ratio of Biotin-Ahx-Ub-VS probe labelling ([2]; compound concentration: 50uM),log2 ratio of Biotin-Ahx-Ub-VS probe labelling ([2]; compound concentration: 200uM),log2 ratio of Biotin-Ahx-Ub-VS probe labelling ([3]; compound concentration: 50uM),log2 ratio of Biotin-Ahx-Ub-VS probe labelling ([3]; compound concentration: 200uM),log2 ratio of Biotin-Ahx-Ub-VS probe labelling ([4]; compound concentration: 50uM),log2 ratio of Biotin-Ahx-Ub-VS probe labelling ([4]; compound concentration: 200uM),log2 ratio of Biotin-Ahx-Ub-VS probe labelling ([5]; compound concentration: 50uM),log2 ratio of Biotin-Ahx-Ub-VS probe labelling ([5]; compound concentration: 200uM),log2 ratio of Biotin-Ahx-Ub-VS probe labelling ([6]; compound concentration: 50uM),log2 ratio of Biotin-Ahx-Ub-VS probe labelling ([6]; compound concentration: 200uM),log2 ratio of Biotin-Ahx-Ub-VS probe labelling ([7]; compound concentration: 50uM),log2 ratio of Biotin-Ahx-Ub-VS probe labelling ([7]; compound concentration: 200uM),log2 ratio of Biotin-Ahx-Ub-VS probe labelling ([8]; compound concentration: 50uM),log2 ratio of Biotin-Ahx-Ub-VS probe labelling ([8]; compound concentration: 200uM),log2 ratio of Biotin-Ahx-Ub-VS probe labelling ([9]; compound concentration: 50uM),log2 ratio of Biotin-Ahx-Ub-VS probe labelling ([9]; compound concentration: 200uM),log2 ratio of Biotin-Ahx-Ub-VS probe labelling ([10]; compound concentration: 50uM),log2 ratio of Biotin-Ahx-Ub-VS probe labelling ([10]; compound concentration: 200uM)
USP48 (UniProt Q86UV5),-0.101,-0.603,-0.235,-0.552,-0.0688,-0.18,-0.0647,-0.237,-0.0292,-0.259,-0.214,-0.0205,-0.173,-0.226,-0.112,-0.324,-0.161,-0.327,-0.234,-0.00963
FAM105A (UniProt Q9NUU6),-0.187,-0.00846,-0.255,-0.114,-0.198,0.0229,-0.0227,-0.0524,-0.219,-0.197,0.119,-0.429,-0.124,-0.242,-0.252,-0.149,0.049,-0.0833,0.0872,0.0369
UniProt Q9UGI0,-0.13,-0.336,-0.392,-0.664,-0.482,-0.697,-0.127,-0.258,-0.157,-0.231,0.132,-0.542,0.0381,-0.223,-0.539,-1.16 (active),-0.277,-1.14 (active),-0.0906,0.116
USP5 (UniProt P45974),0.304,0.538,-0.113,-0.0873,-0.0827,-0.00169,-0.0203,0.204,0.212,0.11,0.412,-0.121,0.389,0.254,0.00846,0.00188,0.214,0.0804,0.00222,-0.112
